Rows were chosen to be rich in hits. Some 7.7% of all compounds tested hit in one or more screens of this group.
FMDV antiviral: High Throughput Screening for Foot and Mouth Disease Virus Antivirals; FMDV antiviral cell-based qHTS; Potency, µM (top dose mostly 57.9 µM), most hits filed as inhibitors; 410,000 tested, 1.2% active; calls by dose curve; tested in HEK293T cells; note: read-out not given here; nearly all actives have a fitted effect of over 45% in size
RE007 growth inh: qHTS Assay for Inhibitors of the HIV-1 protein Vpr | S. pombe RE007 Vpr strain, BacTiter-Glo ATP luminescence, 24 h | Potency, µM (doses to about 92.2 µM), hits mostly inhibitors | 360,000 tested, 0.21% active | AID 651644, 2012; active = well fitted falling curve with a large enough effect; inconclusive = small, poorly fitted or top-dose-only effect; inactive = no such curve, though single readings can be large or run the other way; note: nearly all actives have a fitted effect of over 50% in size
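Fission yeast RE007 carrying one integrated HIV-1 vpr copy, seeded at OD 0.01 in PMG+AL medium with 23 nL pinned compound. Grown 24 h at 30 degrees; viability read by BacTiter-Glo luminescence after 5 min.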
FBPA Giardia inh: qHTS Assay for Inhibitors of Fructose-1,6-bisphosphate Aldolase from Giardia Lamblia. A8B2U2. purified Giardia FBPA. Potency, µM (series often up to 59.6 µM), usual class: inhibitors. 290,000 tested, 0.71% active; note: nearly all actives have a fitted effect of over 55% in size
Target sequence (A8B2U2 whole entry, looked up): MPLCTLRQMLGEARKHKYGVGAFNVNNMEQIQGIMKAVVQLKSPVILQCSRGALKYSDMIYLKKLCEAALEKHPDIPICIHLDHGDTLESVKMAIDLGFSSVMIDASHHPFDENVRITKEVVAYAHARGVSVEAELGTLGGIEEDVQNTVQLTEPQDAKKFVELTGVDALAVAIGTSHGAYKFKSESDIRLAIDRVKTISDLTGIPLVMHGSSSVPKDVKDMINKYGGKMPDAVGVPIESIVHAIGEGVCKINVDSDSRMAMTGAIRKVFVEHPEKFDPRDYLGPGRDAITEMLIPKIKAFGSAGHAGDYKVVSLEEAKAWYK
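Giardia FBPA (40 nM reagent) was preincubated 10 min at RT with compound (up to 57.5 uM final), then substrate plus GAPDH/TPI/NAD/arsenate coupling system with diaphorase/resazurin was added; resorufin fluorescence (525/598 nm) was read after 20 min.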
Sm TGR inh: qHTS Assay for the Inhibitors of Schistosoma Mansoni Peroxiredoxins | Schistosoma mansoni thioredoxin glutathione reductase (TGR), Q962Y6 | purified TGR, DTNB reduction, TNB absorbance 405 nm | Potency, µM (series often up to 114 µM), most hits filed as inhibitors | 360,000 tested, 3% active; note: nearly all actives have a fitted effect of over 60% in size
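First, TGR (20 nM dispensed) and NADPH were mixed with compound. Second, a 15 min room-temperature incubation followed. Third, further NADPH and then DTNB were added to start the reaction. Finally, TNB absorbance was monitored kinetically.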
HCMV inh: qHTS Assay for inhibitors of the human cytomegalovirus (HCMV); activity change, negative = inhibition, % at 57.5 µM; HFF cells, HCMV-luciferase reporter, 72 h; hits give low values; AID 1259415, 2018; 410,000 tested, 4.5% active; in the data active = activity change below about -60%; inconclusive = no clear call, values can overlap the other calls; inactive = above about -39%
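Compounds were evaluated in HFFs infected with an HCMV luciferase reporter virus (MOI 1 PFU/cell). Luciferase in lysates collected 72 h post infection served as the replication measure.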
Tb PYK inh: qHTS of Trypanosoma Brucei Inhibitors; 410,000 tested, 0.12% active; Potency, µM (top dose mostly 76.8 µM), most hits filed as inhibitors; TbPYK enzyme, Kinase-Glo Plus ATP luminescence, 45 min; pyruvate kinase (Trypanosoma brucei), Q57TT1; AID 624173, 2012; note: nearly all actives have a fitted effect of over 50% in size
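Luminescence from Kinase-Glo Plus, added after a 45-minute room-temperature reaction, served as the end-point read-out. The enzyme and substrate were preincubated with compound before ADP (130 uM final) initiated turnover. Concentration-effect curves came from normalized qHTS data.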
Hits are given with their value; 0 = inactive; ? = inconclusive; - = no result shown; [ ] = remark or other dose. Unless noted, calls come from the whole dose curve; as a rule, active = well fitted curve in the direction sought with a large enough effect; inconclusive = small, poorly fitted or top-dose-only effect, or another doubt; inactive = no such curve, though single readings can be large; an effect the other way counts as inactive or inconclusive.

SMILES | FMDV antiviral | RE007 growth inh | FBPA Giardia inh | Sm TGR inh | HCMV inh | Tb PYK inh
Cc1ccc(N2C(=O)NC(=O)/C(=C/c3ccc(OC(=O)c4cccs4)cc3)C2=O)cc1 | 0 | 0 | 0 | 35.5µM | 0 | 0
COc1ccc(/C=C2\CN(Cc3ccccc3)C/C(=C\c3ccc(OC)c(O)c3)C2=O)cc1O | 0 | 0 | 0 | 44.7µM | -100.7 | 0
CCOc1ccc(NC(=O)c2ccco2)cc1 | 0 | 0 | 0 | 0 | 0 | 0
O=C(CSc1nc(=O)[nH]c2c1CCC2)Nc1cc(C(F)(F)F)ccc1Cl | 0 | - | - | 0 | 0 | 0
O=C(C1CCCCC1)N1CCC(c2nc3ccccc3[nH]2)CC1 | 0 | 0 | 0 | 0 | 0 | 0
CCC(Cn1nnc2ccccc2c1=O)NC(=O)Nc1ccccc1Cl (stereo not given) | ? | - | - | 0 | 0 | 0
CS(=O)(=O)Nc1ccc(C2=NN(S(=O)(=O)c3ccc(F)cc3)C(c3ccco3)C2)cc1 (stereo not given) | ? | 0 | 0 | 14µM | 0 | 0
CCOc1ccc(C2C(C(=O)Nc3ccc(OC)cc3)=C(C)Nc3nc(SCc4ccc(Cl)cc4)nn32)cc1 (stereo not given) | 0 | - | - | 0 | 0 | 0
Cc1cc(Br)ccc1NC(=O)CSc1c2c(nc3ccccc13)CCC2 | ? | - | - | 0 | -95 | 0
CCCCn1c(SCC(=O)NCc2ccco2)nc2cc(S(N)(=O)=O)ccc21 | 0 | 0 | 0 | 50.1µM | 0 | 0
Cc1sc2ncn(CCn3cnc4sc(C)c(C)c4c3=O)c(=O)c2c1C | 20µM | 0 | 0 | 0 | ? | 0
CCC(C)NC(=O)c1sc2nc(C)c(C(=O)Nc3ccc(Cl)cc3)c(-c3ccc(Br)cc3)c2c1N (stereo not given) | 0 | - | - | 0 | 0 | 0
CCOC(=O)c1sc2nc(CC(=O)OC)nc(NCc3ccc(Cl)cc3)c2c1C | 0 | 0 | 0 | 0 | -107 | 0
O=C(Cc1cccc2ccccc12)NCC(=O)N1CCN(Cc2cccc(C(F)(F)F)c2)CC1 | ? | 0 | - | 0 | -61.7 | 0
O=C(CC1Sc2ncnn2C1=O)Nc1ccc(Cl)cc1 (stereo not given) | 0 | 0 | ? | 5.6µM | 0 | 0
CCC(=O)n1nc(NCc2ccc(OC)c(OC)c2)nc1NCc1ccc(OC)c(OC)c1 | 18µM | 0 | 0 | 0 | 0 | 0
COC(=O)C1=C(O)/C(=C\c2ccc(CNS(=O)(=O)c3ccc(Cl)cc3)o2)N=C1C | 0 | 0 | ? | 28µM | 0 | 0
NC(CSCc1ccccc1Cl)C(=O)O (stereo not given) | 0 | 0 | 0 | 16µM | 0 | 0
CCN1CCOC(=O)C1CC(=O)Nc1cc(C)cc(C)c1 (stereo not given) | 0 | - | - | 18µM | 0 | 0
Cc1ccc2nc(-c3ccc(Br)cc3)cc(C(=O)NCC3CCCO3)c2c1 (stereo not given) | 0 | 0 | - | - | -100 | 0
Cc1cc(C)cc(NC(=O)Cn2c(=O)n(Cc3ccc4c(c3)OCO4)c(=O)c3oc4ccccc4c32)c1 | 0 | - | - | 0 | 0 | 0
CCOC(=O)C1CCN(C(=O)c2c(C)oc3c2C(=O)c2ccccc2C3=O)CC1 | 28µM | 0 | ? | 0 | 0 | 0
COC(=O)CCCC1=CC2=C(c3ccccc3)C(=O)C(C)(OC(=O)C3CCCC3)C(=O)C2=CN1CCc1ccccn1 (stereo not given) | 0 | 0 | ? | 28µM | 0 | 0
COc1ccc(-n2c3c(cc(-c4nc(-c5ccc(Cl)cc5)cs4)c2=O)C(=O)CC(C)(C)C3)cc1 | 0 | - | - | 0 | 0 | 0
Cc1ccc(C2=NN(S(=O)(=O)c3ccccc3)C(c3ccco3)C2)cc1 (stereo not given) | 0 | 0 | - | 0 | ? | 0
SMILES | FMDV antiviral | RE007 growth inh | FBPA Giardia inh | Sm TGR inh | HCMV inh | Tb PYK inh
O=C(Nc1ccc2c(c1)N(C1CCCC1)C(=O)c1ccccc1S2)c1ccccc1 | 0 | - | - | 0 | -64 | 0
COc1ccc(/C=C(\C#N)c2nc(-c3cc(Cl)ccc3OC)cs2)cc1 | 0 | - | - | 0 | 0 | 0
N/C(=N\N=C\c1ccc(Br)o1)c1nonc1N | 0 | 0 | 0 | 40µM | 0 | 0
O=C(c1csnn1)N1CCC2(CCCN(c3ccncc3)C2)CC1 | 0 | - | 0 | - | - | 0
O=[N+]([O-])c1c(NCCCO)cc(Sc2nc3ccccc3s2)c2nonc12 | ? | 0 | ? | 0 | - | 0
COc1ccc(S(=O)(=O)/N=C2/NC(=O)/C(=C/c3ccco3)S2)cc1 | 0 | 0 | 0 | ? | 0 | 0
CCCc1nn2c(=O)cc(COC(=O)c3ccc(NC(=O)COc4ccccc4)cc3)nc2s1 | 0 | - | - | 0 | 0 | 0
c1ccc(COc2ccc(-c3cc4nc(NCCN5CCOCC5)ccn4n3)cc2)cc1 | 0 | 0[18.4 µM] | - | - | -62 | 0
CCN(CC)CCNC(=O)c1[nH]c2ccccc2c1Sc1ccc(Cl)cc1 | 0 | - | - | 0 | 0 | 0
C=CCn1c(SCC(N)=O)nc2scc(-c3ccc(C)o3)c2c1=O | 0 | 0 | 0 | 18µM | 0 | 0
CCCC(=O)Oc1ccccc1C1SCc2cc(C)c(C)cc2CS1 | 0 | 0 | 0 | 0 | -60.3 | 0
Cc1c(C(=O)Nc2ccccc2)cnn1-c1ccccc1 | 0 | 0 | - | - | 0 | 0
Cc1c(-c2ccccc2)nc(N)c(C#N)c1-c1ccco1 | 0 | 0 | 0 | 35µM | 0 | 0
COc1ccc(OC)c(-n2c(CNC3CCN(Cc4ccccc4)CC3)nc3ccccc3c2=O)c1 | 0 | 0 | 0 | 0 | -106 | 0
CC(C)(C(O)c1ccc([N+](=O)[O-])cc1)[N+](=O)[O-] (stereo not given) | - | - | 0 | - | - | -
CCOC1OC(=O)C(Cl)=C1Nc1ccccc1C (stereo not given) | 0 | 0 | 0 | 0 | 0 | 0
Cc1nc2ccccc2nc(C)c1=NOCc1cccc(Cl)c1 | 0 | 0 | 0 | 0 | 0 | 0
COc1ccc(-n2nc(C)c3c(C(F)(F)F)cc(-c4cccnc4)nc32)cc1 | 0 | - | - | 0 | -73 | 0
CCCCN(CC)c1nc(-c2ccncc2)nc2ccccc12 | 25µM | 0 | ? | 0 | -95 | 0
CC(C(=O)c1ccccc1)C(O)c1ccccn1 (stereo not given) | 0 | 0 | - | - | 0 | 0
COc1cccc(C(=O)N2CCOCC2)c1 | 0 | 0 | 0 | 0 | 0 | 0

Screens (PubChem)
